The full ranking holds about 39,000 sequences; the median of “fluorescence intensity (a.u.)” is about 4,300, and the highest 2% start at about 39,000. For the sample, the highest values were picked, then their nearest neighbours and some sequences at random.

The assay addresses T1, OsSMF1 (Oryza sativa, UniProt Q6ZLB0 1-436).
T1 sequence: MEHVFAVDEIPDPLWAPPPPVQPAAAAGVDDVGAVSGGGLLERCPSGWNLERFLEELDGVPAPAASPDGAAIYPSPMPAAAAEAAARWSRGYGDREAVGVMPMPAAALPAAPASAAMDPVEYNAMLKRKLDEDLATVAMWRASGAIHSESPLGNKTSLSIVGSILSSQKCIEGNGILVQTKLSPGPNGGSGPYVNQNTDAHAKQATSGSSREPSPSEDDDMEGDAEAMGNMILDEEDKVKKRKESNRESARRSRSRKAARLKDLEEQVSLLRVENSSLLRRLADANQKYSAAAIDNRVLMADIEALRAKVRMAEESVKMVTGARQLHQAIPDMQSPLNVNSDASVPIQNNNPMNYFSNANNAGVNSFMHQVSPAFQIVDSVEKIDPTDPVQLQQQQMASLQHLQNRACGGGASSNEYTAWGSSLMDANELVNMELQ
Put plainly: protein-binding microarray (RPBM); PBS, 2% BSA, 51.3 ng/ul salmon testes DNA, 50 uM zinc acetate, 200 nM TF, 25 C, 1 h; high values mean tight binding. As to conditions: protein: recombinant; tags: N-terminal polyhistidine and DsRed monomer fusion (pET32a); chain copies: 2; label: CyDye5-dUTP incorporated in the synthesized complementary strand; 3' TTTTT single-stranded linker to array surface; dsDNA, one strand shown. An outline of the steps: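 The binding signal for each feature is its fluorescence intensity in arbitrary units. An Axon 4000B scanner was used to read a custom Agilent array that had been made double-stranded with Cy5-dUTP primer extension, blocked with 2% BSA, incubated at 25 °C for 1 h with 200 nM protein in PBS, 2% BSA, salmon testes DNA and 50 µM zinc acetate, and washed. The protein was an N-terminal polyhistidine–DsRed transcription factor fusion from E. coli BL21-CodonPlus, purified on Ni–NTA.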
For the sequence “TTCTCTACCAGCGGCAGCGGCGGCTGGTAGGGAGGAGGAGCGGAGTCACCTAGTGCAG”, the binding signal is 4860 fluorescence intensity (a.u.).

Take “GTTCCATTCCAATCCCATGAAAGCAACAGCGCTGCCTATCCGGAGTCACCTAGTGCAG”: the binding signal is 35800 fluorescence intensity (a.u.).

As for “ATAATAAACTGAGAGGAGGATAGTAATATGTACTTAGTAACGGAGTCACCTAGTGCAG”, the binding signal was 48400 fluorescence intensity (a.u.).

“TTACAGGATTATATATCATGTTTATCTATTCGTCTTACTACGGAGTCACCTAGTGCAG”: the binding signal was 39500 fluorescence intensity (a.u.).

As for “AAGCGCACGCACACATATGCCACGCATTGACGCATGGCACCGGAGTCACCTAGTGCAG”, the binding signal is 5630 fluorescence intensity (a.u.).

On to “GCAGCGCCATGAAAGCGCATGGCATGCATGCACTGCACTGCGGAGTCACCTAGTGCAG”, for which the binding signal was 3520 fluorescence intensity (a.u.).

Consider “AGGAGGGGTGGAGCTGGAGCTGGAGCTGTGCCAAACAGGCCGGAGTCACCTAGTGCAG”, for which the binding signal is 3190 fluorescence intensity (a.u.).

As to “CCTTCCGTTCGACGCGACACGCGAGTCATTGCTGCCACCACGGAGTCACCTAGTGCAG”, the binding signal was 3680 fluorescence intensity (a.u.).

Take “ATCTTATGGAATCCTATGAAATTCATATGGAATGCCTAATCGGAGTCACCTAGTGCAG”: the binding signal is 65000 fluorescence intensity (a.u.).

In the case of “CCAAGTTCGGCTGGTCGCCACGCCACCCATCTCCATCTTCCGGAGTCACCTAGTGCAG”, the binding signal was 4140 fluorescence intensity (a.u.).

Take “TGAGAGGTCTACATCATTACATGTCAAGACAAGACTACCACGGAGTCACCTAGTGCAG”: the binding signal is 4540 fluorescence intensity (a.u.).

Turning to “ACCTGTTGTACTTAGTTACGGCGACACGTTTGCATCAGGCCGGAGTCACCTAGTGCAG”, the binding signal is 6860 fluorescence intensity (a.u.).

In the case of “TCATCATCATCATCATTATTAAAGTAAATTTCAGAAAACTCGGAGTCACCTAGTGCAG”, the binding signal is 21600 fluorescence intensity (a.u.).

For “CTCCACCACGAGTCACGAGTCACGACCACCTCTCCGGTCTCGGAGTCACCTAGTGCAG”, the binding signal was 4170 fluorescence intensity (a.u.).

With “CTTCGTCTCCTCCTCCTCCACGTCATCCGCCTCCGCCTCCCGGAGTCACCTAGTGCAG”, the binding signal was 26000 fluorescence intensity (a.u.).

Turning to “TGGCACATTCTCATCGTATTTTCTTGTTGCTCTATGTATGCGGAGTCACCTAGTGCAG”, the binding signal is 3180 fluorescence intensity (a.u.).

Take “CACAGGCAGGCCTGCAACATGCGTCACGCAGACTTTGATGCGGAGTCACCTAGTGCAG”: the binding signal is 4140 fluorescence intensity (a.u.).

Take “TGCTATGCATACGACTCAGCTGTCCGACTCATGTATGAATCGGAGTCACCTAGTGCAG”: the binding signal is 3720 fluorescence intensity (a.u.).

Take “AGCTGGTGATGAGCAGCGTCACCAATTCTTCCTGGACGCCCGGAGTCACCTAGTGCAG”: the binding signal was 4190 fluorescence intensity (a.u.).

Regarding “TACTACTTCCGATCAGAGCCATACCAATGCCACGACACGACGGAGTCACCTAGTGCAG”, the binding signal is 4090 fluorescence intensity (a.u.).

Consider “GGGCGGAGCGGGGCGGAGGGAGAGGAGGGAGAGGAGGGAGCGGAGTCACCTAGTGCAG”, for which the binding signal is 4920 fluorescence intensity (a.u.).

Regarding “AACGTGCCACTTTACCTGACGTGATGAAACAATATTATCACGGAGTCACCTAGTGCAG”, the binding signal is 3320 fluorescence intensity (a.u.).

For “CCGTTGAATGTGCCAGACAAACTGAGTGTAATTTAATATTCGGAGTCACCTAGTGCAG”, the binding signal was 65100 fluorescence intensity (a.u.).

For “TTAGGCCAAGTATGGGGTTGGGGCTATGGAGGAGAAGGGCCGGAGTCACCTAGTGCAG”, the binding signal is 3320 fluorescence intensity (a.u.).

As to “CTTCACTAAGGTCATCGTCGTGCCTTCCTCGTCCTCCTCCCGGAGTCACCTAGTGCAG”, the binding signal was 43800 fluorescence intensity (a.u.).

With “GCAGCCACGACGCCCGCCAATGCTGCCGCCGCCATCGATGCGGAGTCACCTAGTGCAG”, the binding signal is 5300 fluorescence intensity (a.u.).

In the case of “GGAGGCGGCGGCGACGAGGAGGGGCGTGGGCGGCGGCGGCCGGAGTCACCTAGTGCAG”, the binding signal is 3660 fluorescence intensity (a.u.).

Take “GCCGCACCGGTCGGTTTCAGCGCGTGTGACACGCAGATTCCGGAGTCACCTAGTGCAG”: the binding signal was 3500 fluorescence intensity (a.u.).

As to “TCACTCAAATTTACAGTGCATTTTCTTGTAAGTTACAGTGCGGAGTCACCTAGTGCAG”, the binding signal is 4800 fluorescence intensity (a.u.).

As for “CTTGGATCCAACGGCCACGGCTCTCTCATCGCCGCGCCCCCGGAGTCACCTAGTGCAG”, the binding signal was 46100 fluorescence intensity (a.u.).

For “ATCGTGATGCAAATGTCGAACTTGGAAGATATCCATGGATCGGAGTCACCTAGTGCAG”, the binding signal is 39000 fluorescence intensity (a.u.).

Take “ACAAGCCACGTAGGCGCCACGTCAGCCAAAACCGCCTTCACGGAGTCACCTAGTGCAG”: the binding signal was 44100 fluorescence intensity (a.u.).

As to “TTATTATTATTGGATGGTTAGATGACAAATCCAACCTCACCGGAGTCACCTAGTGCAG”, the binding signal is 3640 fluorescence intensity (a.u.).

With “GTGTTCGACGAAATGCCAACAAGGAACGTGGTGGCGTGGACGGAGTCACCTAGTGCAG”, the binding signal is 3500 fluorescence intensity (a.u.).

In the case of “TTGAGATATAATTGCTACGTAAGTGCCACGTCAATGCCACCGGAGTCACCTAGTGCAG”, the binding signal is 21400 fluorescence intensity (a.u.).

As to “TTGAAACTGTGCATGCGCATCACCTTCATGCCCAAAATTTCGGAGTCACCTAGTGCAG”, the binding signal is 3160 fluorescence intensity (a.u.).

For “CGCCAGCCACCTCCGGCGCCGTTCGCCAGCCACCACGCGCCGGAGTCACCTAGTGCAG”, the binding signal is 37900 fluorescence intensity (a.u.).

Take “GGTCAAGAGCGCATCCAGCATGTCGTCGTGTACCTGACCGCGGAGTCACCTAGTGCAG”: the binding signal is 3720 fluorescence intensity (a.u.).

For the sequence “GCCTAATTACATCATGATTTGACAATGTTGTGCTACAGTACGGAGTCACCTAGTGCAG”, the binding signal was 4210 fluorescence intensity (a.u.).

“TATTACCACGTAGGCGCCACGTGGCGCCACGTCAGCAAAACGGAGTCACCTAGTGCAG”: the binding signal is 42100 fluorescence intensity (a.u.).

“TCCTTTCGTTATCTGTACGGCAGTGACGTCCACGACTCGACGGAGTCACCTAGTGCAG”: the binding signal is 4340 fluorescence intensity (a.u.).

“GGCAAATCGGTAATTGCCATGTCACAAGAGTGGCAAATAGCGGAGTCACCTAGTGCAG”: the binding signal was 8900 fluorescence intensity (a.u.).

As to “GCCACCGCTGCATCATCCCGCCTGTCTGCCTGCGCGCGCCCGGAGTCACCTAGTGCAG”, the binding signal was 3430 fluorescence intensity (a.u.).

These data come from publication PMC7819943, “Rice protein-binding microarrays: a tool to detect cis-acting elements near promoter regions in rice”.
